# Shown is part of a subset that was picked to be rich in the strongest signals.
# B1: AICL (Homo sapiens), Q92478 (protein)
# chain: MMTKHKKCFIIVGVLITTNIITLIVKLTRDSQSLCPYDWIGFQNKCYYFSKEEGDWNSSKYNCSTQHADLTIIDNIEEMNFLRRYKCSSDHWIGLKMAKNRTGQWVDGATFTKSFGMRGSEGCAYLSDDGAATARCYTERKWICRKRIH
# B2: E-Selectin (Homo sapiens), P16581 (protein)
# chain: MIASQFLSALTLVLLIKESGAWSYNTSTEAMTYDEASAYCQQRYTHLVAIQNKEEIEYLNSILSYSPSYYWIGIRKVNNVWVWVGTQKPLTEEAKNWAPGEPNNRQKDEDCVEIYIKREKDVGMWNDERCSKKKLALCYTAACTNTSCSGHGECVETINNYTCKCDPGFSGLKCEQIVNCTALESPEHGSLVCSHPLGNFSYNSSCSISCDRGYLPSSMETMQCMSSGEWSAPIPACNVVECDAVTNPANGFVECFQNPGSFPWNTTCTFDCEEGFELMGAQSLQCTSSGNWDNEKPTCKAVTCRAVRQPQNGSVRCSHSPAGEFTFKSSCNFTCEEGFMLQGPAQVECTTQGQWTQQIPVCEAFQCTALSNPERGYMNCLPSASGSFRYGSSCEFSCEQGFVLKGSKRLQCGPTGEWDNEKPTCEAVRCDAVHQPPKGLVRCAHSPIGEFTYKSSCAFSCEEGFELHGSTQLECTSQGQWTEEVPSCQVVKCSSLAVPGKINMSCSGEPVFGTVCKFACPEGWTLNGSAARTCGATGHWSGLLPTCEAPTESNIPLVAGLSAAGLSLLTLAPFLLWLRKCLRKAKKFVPASSCQSLESDGSYQKPSYIL
# What was measured:
# Experiment in all cases: glycan array binding signal (z-score within array); higher = stronger binding
# Settings in all cases: glycan notation: IUPAC condensed, linker removed
# [1] = target: Fuc(a1-2)Gal(b1-4)[Fuc(a1-3)]GlcNAc(b1-3)Gal(b1-4)[Fuc(a1-3)]GlcNAc
# Summary of the method: (§1)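 Glycan array data came from 3228 arrays in the Consortium for Functional Glycomics database, and only arrays with an available protein sequence were kept. Glycan names were put into IUPAC-condensed notation, and columns mapping to the same glycan were averaged. The binding signal is a within-array Z-score, averaged across arrays of one protein sequence run at different concentrations or buffers and across linkers. A negative Z-score can be read as non-binding.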
# Fuc(a1-2)[Gal(a1-3)]Gal = target: Fuc(a1-2)[Gal(a1-3)]Gal
# Summary of the method: as §1
# [2] = target: Fuc(a1-2)[GalNAc(a1-3)]Gal(b1-4)Glc
# Summary of the method: as §1
# [3] = target: Fuc(a1-3)[Gal(b1-4)]GlcNAc
# Summary of the method: as §1
# Fuc(b1-3)GlcNAc = target: Fuc(b1-3)GlcNAc
# Summary of the method: as §1
# Gal(a1-3)Gal = target: Gal(a1-3)Gal
# Summary of the method: as §1
# [4] = target: Gal(b1-3)[Neu5Ac(a2-6)]GalNAc
# Summary of the method: as §1
# [5] = target: Gal(b1-3)[Neu5Ac(a2-6)]GlcNAc(b1-6)Gal(b1-4)Glc
# Summary of the method: as §1
# [6] = target: Gal(b1-4)GlcNAc(b1-3)Gal(b1-4)GlcNAc
# Summary of the method: as §1
# Gal3S6S(b1-4)GlcNAc6S = target: Gal3S6S(b1-4)GlcNAc6S
# Summary of the method: as §1
# [7] = target: GalNAc(b1-3)Gal(a1-4)Gal(b1-4)GlcNAc
# Summary of the method: as §1
# GalNAc(b1-4)GlcNAc = target: GalNAc(b1-4)GlcNAc
# Summary of the method: as §1
# Glc(b1-6)Glc = target: Glc(b1-6)Glc
# Summary of the method: as §1
# GlcA(b1-3)Gal = target: GlcA(b1-3)Gal
# Summary of the method: as §1
# GlcA(b1-6)Gal = target: GlcA(b1-6)Gal
# Summary of the method: as §1
# GlcNAc(b1-3)Gal = target: GlcNAc(b1-3)Gal
# Summary of the method: as §1
# [8] = target: GlcNAc(b1-3)Gal(b1-4)GlcNAc(b1-3)Gal(b1-4)GlcNAc
# Summary of the method: as §1
# Kdn(a2-3)Gal(b1-4)GlcNAc = target: Kdn(a2-3)Gal(b1-4)GlcNAc
# Summary of the method: as §1
# Man(b1-4)GlcNAc = target: Man(b1-4)GlcNAc
# Summary of the method: as §1
# [9] = target: Neu5Ac(a2-3)Gal(b1-3)[Fuc(a1-4)]GlcNAc
# Summary of the method: as §1
# [10] = target: Neu5Ac(a2-3)Gal(b1-4)GlcNAc(b1-3)Gal(b1-4)GlcNAc(b1-3)Gal(b1-4)GlcNAc
# Summary of the method: as §1
# [11] = target: Neu5Ac(a2-3)[GalNAc(b1-4)]Gal(b1-4)GlcNAc
# Summary of the method: as §1
# Neu5Ac(a2-8)Neu5Ac = target: Neu5Ac(a2-8)Neu5Ac
# Summary of the method: as §1
# [12] = target: Neu5Gc(a2-3)Gal(b1-3)[Fuc(a1-4)]GlcNAc
# Summary of the method: as §1
# [13] = target: Neu5Gc(a2-3)Gal(b1-4)GlcNAc
# Summary of the method: as §1
# [14] = target: Neu5Gc(a2-6)Gal(b1-4)GlcNAc
# Summary of the method: as §1
# [15] = target: Fuc(a1-2)[Gal(a1-3)]Gal(b1-4)Glc
# Summary of the method: as §1
# Fuc(a1-4)GlcNAc = target: Fuc(a1-4)GlcNAc
# Summary of the method: as §1
# [16] = target: Gal(a1-3)[Gal(a1-4)]Gal(b1-4)GlcNAc
# Summary of the method: as §1
# [17] = target: Gal(b1-3)GlcNAc(b1-3)Gal(b1-4)GlcNAc
# Summary of the method: as §1
# Gal(b1-4)Glc = target: Gal(b1-4)Glc
# Summary of the method: as §1
# [18] = target: Gal(b1-4)GlcNAc(b1-2)Man(a1-3)[Gal(b1-4)GlcNAc(b1-2)Man(a1-6)]Man(b1-4)GlcNAc(b1-4)GlcNAc
# Summary of the method: as §1
# [19] = target: Gal(b1-4)GlcNAc(b1-3)Gal(b1-4)Glc
# Summary of the method: as §1
# [20] = target: Gal(b1-4)GlcNAc(b1-3)[GlcNAc(b1-6)]Gal(b1-4)GlcNAc
# Summary of the method: as §1
# [21] = target: Gal3S(b1-3)[Fuc(a1-4)]GlcNAc
# Summary of the method: as §1
# Gal3S(b1-4)Glc = target: Gal3S(b1-4)Glc
# Summary of the method: as §1
# Gal4S6S(b1-4)GlcNAc = target: Gal4S6S(b1-4)GlcNAc
# Summary of the method: as §1
# Gal6S(b1-4)Glc = target: Gal6S(b1-4)Glc
# Summary of the method: as §1
# [22] = target: GlcNAc(b1-2)Gal(b1-3)GalNAc
# Summary of the method: as §1
# GlcNAc(b1-3)GalNAc = target: GlcNAc(b1-3)GalNAc
# Summary of the method: as §1
# [23] = target: GlcNAc(b1-3)[GlcNAc(b1-4)][GlcNAc(b1-6)]GlcNAc
# Summary of the method: as §1
# [24] = target: GlcNAc(b1-3)[GlcNAc(b1-6)]GlcNAc(b1-4)GlcNAc
# Summary of the method: as §1
# [25] = target: Man(a1-3)[Man(a1-6)]Man(a1-6)[Man(a1-3)]Man
# Summary of the method: as §1
# [26] = target: Neu5Ac(a2-3)Gal(b1-3)GalNAc(b1-3)Gal(a1-4)Gal(b1-4)Glc
# Summary of the method: as §1
# [27] = target: Neu5Ac(a2-3)Gal(b1-3)[Fuc(a1-4)]GlcNAc(b1-3)Gal(b1-4)[Fuc(a1-3)]GlcNAc
# Summary of the method: as §1
# [28] = target: Neu5Ac(a2-3)Gal(b1-4)GlcNAc(b1-2)Man(a1-3)[Neu5Ac(a2-3)Gal(b1-4)GlcNAc(b1-2)Man(a1-6)]Man(b1-4)GlcNAc(b1-4)GlcNAc
# Summary of the method: as §1
# [29] = target: Neu5Ac(a2-3)Gal(b1-4)[Fuc(a1-3)]GlcNAc(b1-3)Gal
# Summary of the method: as §1
# [30] = target: Neu5Ac(a2-6)Gal(b1-4)GlcNAc(b1-2)Man(a1-6)[GlcNAc(b1-2)Man(a1-3)]Man(b1-4)GlcNAc(b1-4)GlcNAc
# Summary of the method: as §1
# [31] = target: Neu5Ac(a2-6)GalNAc(b1-4)GlcNAc
# Summary of the method: as §1
# [32] = target: Neu5Ac9Ac(a2-6)Gal(b1-4)GlcNAc
# Summary of the method: as §1
# Neu5Gc(a2-6)GalNAc = target: Neu5Gc(a2-6)GalNAc
# Summary of the method: as §1
binder,measurement,setting,value
B1,glycan array binding signal (z-score),[1],-0.049
same,glycan array binding signal (z-score),Fuc(a1-2)[Gal(a1-3)]Gal,-0.508
same,glycan array binding signal (z-score),[2],-0.265
same,glycan array binding signal (z-score),[3],-0.169
same,glycan array binding signal (z-score),Fuc(b1-3)GlcNAc,-0.469
same,glycan array binding signal (z-score),Gal(a1-3)Gal,-0.224
same,glycan array binding signal (z-score),[4],-0.085
same,glycan array binding signal (z-score),[5],-0.359
same,glycan array binding signal (z-score),[6],-0.439
same,glycan array binding signal (z-score),Gal3S6S(b1-4)GlcNAc6S,5.26
same,glycan array binding signal (z-score),[7],-0.363
same,glycan array binding signal (z-score),GalNAc(b1-4)GlcNAc,-0.322
same,glycan array binding signal (z-score),Glc(b1-6)Glc,-0.395
same,glycan array binding signal (z-score),GlcA(b1-3)Gal,5.65
same,glycan array binding signal (z-score),GlcA(b1-6)Gal,4.6
same,glycan array binding signal (z-score),GlcNAc(b1-3)Gal,-0.329
same,glycan array binding signal (z-score),[8],-0.374
same,glycan array binding signal (z-score),Kdn(a2-3)Gal(b1-4)GlcNAc,2.06
same,glycan array binding signal (z-score),Man(b1-4)GlcNAc,-0.401
same,glycan array binding signal (z-score),[9],-0.312
same,glycan array binding signal (z-score),[10],-0.415
same,glycan array binding signal (z-score),[11],-0.3
same,glycan array binding signal (z-score),Neu5Ac(a2-8)Neu5Ac,0.384
same,glycan array binding signal (z-score),[12],-0.323
same,glycan array binding signal (z-score),[13],0.329
same,glycan array binding signal (z-score),[14],-0.267
B2,glycan array binding signal (z-score),[1],-0.198
same,glycan array binding signal (z-score),[15],-0.226
same,glycan array binding signal (z-score),Fuc(a1-4)GlcNAc,-0.173
same,glycan array binding signal (z-score),[16],-0.265
same,glycan array binding signal (z-score),[17],-0.181
same,glycan array binding signal (z-score),Gal(b1-4)Glc,-0.251
same,glycan array binding signal (z-score),[18],-0.189
same,glycan array binding signal (z-score),[19],-0.075
same,glycan array binding signal (z-score),[20],-0.027
same,glycan array binding signal (z-score),[21],1.21
same,glycan array binding signal (z-score),Gal3S(b1-4)Glc,-0.07
same,glycan array binding signal (z-score),Gal4S6S(b1-4)GlcNAc,0.276
same,glycan array binding signal (z-score),Gal6S(b1-4)Glc,-0.044
same,glycan array binding signal (z-score),Glc(b1-6)Glc,-0.134
same,glycan array binding signal (z-score),[22],-0.209
same,glycan array binding signal (z-score),GlcNAc(b1-3)Gal,-0.024
same,glycan array binding signal (z-score),GlcNAc(b1-3)GalNAc,-0.266
same,glycan array binding signal (z-score),[23],-0.261
same,glycan array binding signal (z-score),[24],-0.105
same,glycan array binding signal (z-score),[25],-0.209
same,glycan array binding signal (z-score),[26],-0.173
same,glycan array binding signal (z-score),[9],9.04
same,glycan array binding signal (z-score),[27],3.76
same,glycan array binding signal (z-score),[28],-0.122
same,glycan array binding signal (z-score),[29],3.07
same,glycan array binding signal (z-score),[30],-0.282
same,glycan array binding signal (z-score),[31],-0.117
same,glycan array binding signal (z-score),[32],-0.181
same,glycan array binding signal (z-score),[12],12.1
same,glycan array binding signal (z-score),Neu5Gc(a2-6)GalNAc,-0.239
